In PubChem BioAssay AID720553 (National Center for Advancing Translational Sciences (NCATS), 2013):
Among all 340,000 compounds or so, about 3,300 (0.97%) were called active.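 How the source made its calls: active means maximum activity change below -70%; inconclusive means maximum activity change from -70% to -50%; inactive means maximum activity change above -50%.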 The entries come from a sample that favours actives as a whole.
On the % scale 0 is the no-effect control and ±100 the full control effect.

Each compound was assayed on Potassium voltage-gated channel subfamily H member 2, brain isoform KCNH2 3.1 (human) (assay: qHTS for Inhibitors of KCHN2 3.1: Mutant qHTS). Details: U2OS KCNH2 3.1, thallium flux FluxOr; active compounds read low.
Outline: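 We transduce U2OS cells with the mutant 3.1 virus, culture them overnight, load FluxOr with Red40 quencher for 45 min, then add stimulation buffer and read kinetically for 2 min to derive a normalized rate constant.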
For `Nc1cc(C(=O)N2CCN(c3ccccc3Cl)CC2)ccc1N1CC2CC(C1)c1cccc(=O)n1C2` (configuration not stated), the activity change was 6.28% (inactive). `O=NN(CCCl)C(=O)NCCc1cccc[n+]1[O-]` was tested, and the activity change was -3.54% (inactive). In the case of `Cc1ccc(C(=O)NC(C)c2ccccc2)cc1Br` (configuration not stated), the activity change is reported as -9.99% (inactive). For `O=C(CSc1ncn[nH]1)Nc1nc2c(F)c(F)c(F)cc2s1`, the activity change was -9.38% (inactive). `Cc1ccc(S(=O)(=O)N2CCOCC2)cc1NC(=O)c1ccncc1` was tested, and the activity change was 0.781% (inactive). `O=C(NC1CCN(Cc2ccccc2)CC1)c1cc(Br)c(Br)[nH]1` was tested, and the activity change was 0.925% (inactive). In the case of `Cc1nc(N2CCN(c3ccccn3)CC2)c2c(C)c(C(=O)Nc3ccc(F)cc3)sc2n1`, the activity change is reported as -101% (active). In the case of `CCc1ccc(S(=O)(=O)Nc2cc3c(cc2N2CCCCC2)n(C)c(=O)c(=O)n3C)cc1`, the activity change is reported as -8.37% (inactive). In the case of `O=C(NCC(F)(F)F)c1ccc(S(=O)(=O)NCCc2ccc3c(c2)OCCO3)cc1`, the activity change is reported as -2.33% (inactive). In the case of `COc1cccc(N2CC(NS(=O)(=O)c3cccs3)CC2=O)c1` (configuration not stated), the activity change is reported as -5.41% (inactive). For `Cc1nn(-c2ncccn2)c2c1C(=O)CC(C)(C)C2Br` (configuration not stated), the activity change was -151% (active). With `Cc1ccc(NC(=O)CSc2nnc(-c3cnccn3)n2Cc2ccco2)cc1C` the activity change was 3.68% (inactive). For `CC[C@]1(C(=O)OC)[C@H]2C(=O)N(Cc3ccccc3)C(=O)[C@H]2[C@H]2CN=C(SCc3ccccc3)N21`, the activity change was 14.7% (inactive). With `N#Cc1c(NC(=O)CSc2nc3ccccc3c(=O)n2Cc2ccco2)sc2c1CCCC2` the activity change was -19.1% (inactive). For `Cc1nc2nc[nH]n2c(=O)c1NC(=O)c1cccc(OCC(C)C)c1`, the activity change was -182% (active). `COc1ccc(/C=C2\SC(=S)N(CCC(=O)N3CCOCC3)C2=O)cc1OC` was tested, and the activity change was -2.83% (inactive). With `CC(C)Oc1ccc(CCc2n[nH]c(=S)n2Cc2ccccc2)cc1` the activity change was 3.01% (inactive). In the case of `COc1ccc(NC(=O)c2cc(-c3ccc(C)o3)nc3ccccc23)cc1`, the activity change is reported as -28.1% (inactive). With `CC(C)CC1C(=O)N(Cc2cn(Cc3ccco3)nn2)CCS(=O)(=O)N1Cc1ccc(-c2ccc(Cl)c(Cl)c2)cc1` (configuration not stated) the activity change was -7.55% (inactive). With `C[C@H]1CN([C@@H](C)CO)C(=O)CCCn2cc(nn2)CO[C@@H]1CN(C)C(=O)Nc1ccccc1` the activity change was 13.1% (inactive). In the case of `O=C(NC1CCN(Cc2ccccc2)CC1)c1ccc(Oc2cc(Cl)cc(Cl)c2)o1`, the activity change is reported as -84.5% (active). `CC(=NNC(N)=O)C1CC2CCC1CC2` (configuration not stated) was tested, and the activity change was 0.306% (inactive).
